Unmarked numbers belong to inactive results. No rule for the calls is given here.
Biological target: Pantothenate synthetase (Mycobacterium tuberculosis (strain ATCC 25618 / H37Rv)) (UniProt P9WIL5)
Assay: Coupled enzyme confirmation of inhibitors against recombinant Mtb PanC (AID 375);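 also: 0% = full reaction with vehicle and 100% = no enzyme background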
Settings: coupled enzyme assay; at 10 µM, stronger effect = higher value

Chain of Pantothenate synthetase (Mycobacterium tuberculosis (strain ATCC 25618 / H37Rv)) (P9WIL5 whole entry, looked up): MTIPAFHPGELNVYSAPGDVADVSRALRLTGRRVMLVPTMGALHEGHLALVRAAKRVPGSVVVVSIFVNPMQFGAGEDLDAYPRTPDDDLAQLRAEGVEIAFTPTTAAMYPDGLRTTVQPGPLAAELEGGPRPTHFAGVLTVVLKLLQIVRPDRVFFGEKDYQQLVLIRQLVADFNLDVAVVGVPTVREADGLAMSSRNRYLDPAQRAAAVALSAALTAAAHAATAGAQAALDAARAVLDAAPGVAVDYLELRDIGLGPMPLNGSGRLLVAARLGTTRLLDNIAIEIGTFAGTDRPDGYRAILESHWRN

Row | Compound | inhibition
1 | COC(=O)c1c(NC(=O)CSc2nnc(-c3cccnc3)n2Cc2ccco2)sc(C)c1C | 0%
2 | CCCCC[C@H](O)/C=C/[C@H]1C=CC(=O)[C@@H]1C/C=C\CCCC(=O)O | 0%
3 | CCN(CC)CC(=O)Nc1ccc(-c2nc3cc(NC(=O)CN(CC)CC)ccc3o2)cc1 | 7%
4 | O=C(CSc1nnc2ccccn12)NCCN1C(=O)CSC1=O | 0%
5 | COc1ccc(CC(=O)Nc2ccc(-c3nnc(-c4ccc(C)cc4)o3)cc2)cc1 | 4%
6 | COc1ccc(-c2noc(-c3ccccc3C(=O)Nc3cccnc3)n2)cc1OC | 0%
7 | CCOc1ccc2[nH]c(C)cc(=O)c2c1 | 0%
8 | CC(=O)NC1(c2nnnn2CCOC(=O)Nc2ccc(Cl)cc2)CCCCC1 | 1%
9 | Cc1nnc(NCc2n[nH]c(=O)c3ccccc23)c2ccccc12 | 13%
10 | COc1cc(Nc2cc(C)nc3ncnn23)cc(OC)c1OC | 0%
11 | Cc1nc2ccccn2c(=O)c1CCN1CCC(C(=O)c2ccc(F)cc2)CC1 | 0%
12 | Cc1ccc(NC(=O)CSc2nnc(CCCCCNC(=O)OC(C)(C)C)o2)c(C)c1 | 6%
13 | Cc1ccc(/C=c2\sc3nc(-c4ccccc4Br)nn3c2=O)o1 | 0%
14 | O=C(C1CCCN(S(=O)(=O)c2cnc[nH]2)C1)N1CCN(c2ccc(Cl)cc2)CC1 (stereo not given) | 0%
15 | Cc1ccc(-n2c3c(cc(C(=O)NC4CCSC4=O)c2=O)C(=O)CC(C)(C)C3)cc1 (stereo not given) | 0%
16 | COc1ccc(C(NC(C)=O)c2ccc3cccnc3c2O)c(OC)c1 (stereo not given) | 0%
17 | CNC(=O)Nc1cccc(C(F)(F)F)c1 | 0%
18 | CCOC(=O)c1ccc(NC(=O)CCc2nc(-c3cccc(C)c3)no2)cc1 | 2%
19 | COc1ccccc1OC(=O)c1ccc(SC)cc1OC | 2%
20 | Cn1c(=O)[nH]c(=O)c2c1nc(NCCCn1ccnc1)n2Cc1cccc(Br)c1 | 0%

Row | Compound | inhibition
21 | N#Cc1c(N2CCCC2)nc(N)c2c(N)nc(N3CCCC3)cc12 | 0%
22 | CCOC(=O)N1CCC(NC(=O)CCN2C(=O)COc3ccccc32)CC1 | 0%
23 | CC1CC(C)CN(CCCNC(=O)c2ccc3c(c2)NC(=O)C(N2CCCCC2)S3)C1 (stereo not given) | 0%
24 | CN(C)CCN1C(=O)c2oc3ccc(Cl)cc3c(=O)c2C1c1cccc(Br)c1 (stereo not given) | 0%
25 | Cn1c(=O)[nH]c(=O)c2c1nc(N1CCCCCC1)n2CCCSc1nc2ccccc2o1 | 8%
26 | Cn1cccc1Cc1nnc(SCC(N)=O)n1-c1ccc(F)cc1 | 0%
27 | O=C(O)c1ccccc1C(=O)Nc1ccccc1 | 0%
28 | Cc1nnc(SCC(=O)N(C(C)C)C(C)C)nc1C | 7%
29 | CC(=O)n1nc(-c2ccco2)nc1SCc1ccccc1 | 0%
30 | COc1ccc(C/C(N)=N/n2cnnc2)cc1Cl | 0%
31 | Cc1ccc(C)c(S(=O)(=O)NCc2ccc(C(=O)N3CCN(C)CC3)cc2)c1 | 0%
32 | COc1ccc(OC)c(CNC(=O)CCN2C(=O)COc3ccccc32)c1 | 5%
33 | C=C(C)Cn1c(CCCNC(=O)C(C)(C)C)nc2ccccc21 | 0%
34 | CC(=O)[C@H]1CC[C@H]2[C@@H]3CCC4=CC(=O)CC[C@]4(C)[C@H]3CC[C@]12C | 5%
35 | CCCc1cc(-n2ccnc2)n2c(nc3ccccc32)c1C#N | 0%
36 | CCOC(=O)CN(C(=O)c1ccccc1)c1ccccc1C | 0%
37 | CCOC(=O)c1ccc2[nH]c3c(c2c1)CN(C)CC3 | 1%
38 | CCCc1nc2ccccc2c2nc(N)nn12 | 5%
39 | COc1ccc(NC(=O)Nc2cc(C)ccc2OC)cc1 | 0%
40 | O=c1c2cc(N3CCOCC3)ccc2[nH]c(=S)n1CCCN1CCCC1 | 13%

— PubChem BioAssay
